High-throughput results as filed in PubChem BioAssay.
Hits are enriched below; roughly 1.6% of the tested compounds scored in any of these assays.
PKA-R2B act: activators of human PKA-R2B complex | P22694+P31323 | PKA-R2B holoenzyme dissociation, Cy5-IP20 fluorescence polarization; R2B truncated from residue 108, S112A mutant; 0% DMSO only, 100% 113 µM cGMP | activation, % at 11.4 µM | hit rate 0.079% among 340,000 | AID 504700;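 active means activation above a cutoff set at the mean over all compounds plus 3 SD, cut at about 18% in these data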;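 further: higher means more holoenzyme dissociation and a rise in polarization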
Target sequence (P31323 whole entry, looked up, other chains not shown, the tested form may be a part): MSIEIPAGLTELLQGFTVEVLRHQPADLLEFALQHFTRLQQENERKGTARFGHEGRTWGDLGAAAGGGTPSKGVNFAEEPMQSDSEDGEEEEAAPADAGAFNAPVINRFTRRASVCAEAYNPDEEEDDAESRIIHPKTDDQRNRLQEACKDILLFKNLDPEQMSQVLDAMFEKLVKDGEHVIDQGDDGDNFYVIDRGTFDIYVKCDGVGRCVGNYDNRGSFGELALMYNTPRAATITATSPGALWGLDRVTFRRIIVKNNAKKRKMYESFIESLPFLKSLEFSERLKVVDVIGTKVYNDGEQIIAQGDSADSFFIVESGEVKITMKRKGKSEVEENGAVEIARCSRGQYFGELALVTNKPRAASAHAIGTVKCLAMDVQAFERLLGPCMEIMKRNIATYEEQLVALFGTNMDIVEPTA
PKA-R1A activ: activators of PKA-R1A complex. activation, % at 11.4 µM. P00514+P68181. PKA-R1A dissociation, Cy5-IP20 fluorescence polarization; scaled: DMSO 0%, 113 µM cGMP 100%. hit rate 0.083% among 340,000;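 active means percent activation above the mean of all tested compounds plus 3 SD, cut at about 19% in these data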;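 further: higher means more PKAc released from R1A so a rise in polarization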
ATG4B inh: inhibitors of human ATG4B cysteine protease. Q9Y4P1. ATG4B cleavage of LC3-PLA2, NBD-HPC fluorescence, 1 h. inhibition, % at 8.33 µM. hit rate 0.51% among 340,000. AID 504462; in the data active means inhibition above about 40%
CendR NRP1 mod: NRP-1/CendR interaction modulation; O14786; hit rate 0.85% among 360,000; FAM-RPARPAR peptide binding to NRP-1, fluorescence polarization; inhibition, % at 25 µM;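 active means inhibition or corrected inhibition above about 18%, plus a signal ratio from 0.5 to 1.5, limit read from the data, passing the limit was not always enough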
VLA-4 inh: inhibition in a human VLA-4 binding assay; VLA-4 expressing cells, ligand binding flow cytometry; AID 2557; inhibition, % (about 7 µM as worked out from the volumes in the protocol); hit rate 0.2% among 330,000; P13612
ATG4B confirm: ATG4B (human) inhibition, single-dose confirmed; shares compounds with ATG4B inh; ATG4B protease fluorescent substrate cleavage assay; inhibition, % at 8.33 µM; hit rate 92% among 320; in the data active means inhibition above about 39%
PLA2 ctr: PLA2 (human) inhibition in ATG4B counter-screen | purified PLA2, NBD-C6-HPC fluorescence, 45 min | AID 588402 | inhibition, % at 8.33 µM | hit rate 66% among 1,600 | shares compounds with ATG4B inh
Target sequence (P04054 whole entry, looked up): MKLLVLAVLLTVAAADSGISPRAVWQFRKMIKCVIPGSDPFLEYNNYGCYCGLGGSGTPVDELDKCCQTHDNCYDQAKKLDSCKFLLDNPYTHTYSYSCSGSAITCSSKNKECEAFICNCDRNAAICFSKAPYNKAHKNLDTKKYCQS
Active calls of the source: *; i = inactive; . = not tested or not shown. Unless noted, no stated cut-off is given here; in the data, active means inhibition above about 50%; inactive means the rest.

SMILES | PKA-R2B act | PKA-R1A activ | ATG4B inh | CendR NRP1 mod | VLA-4 inh | PLA2 ctr | others
O=c1/c(=C\c2cc([N+](=O)[O-])cc([N+](=O)[O-])c2O)sc2nc3ccccc3n12 | -4 | -6 | 59* | 9 | -10 | 69*
Cc1nn(-c2ccccc2)c(Cl)c1/C=N/Nc1ccc(S(=O)(=O)Nc2ccccc2C(=O)O)cc1[N+](=O)[O-] | -5 | -14 | 67* | -14 | 12 | 47
Nc1c(C(=O)Nc2ccccc2Cl)nnn1-c1ccc2c(c1)OCCO2 | 6 | -2 | 0 | -11 | 0 | .
CCn1nc([N+](=O)[O-])c(C(C#N)c2nc3cc(C(F)(F)F)ccc3s2)c(Cl)c1=O (stereo not drawn) | -15 | 4 | 99* | 26* | -10 | 101*
Cc1ccc(C)c(S(=O)(=O)N2CCN(c3nc(CN4CCOCC4)nc4sc(C)c(C)c34)CC2)c1 | -4 | -3 | 52* | 2 | 11 | 69*
COC(=O)c1c(-n2c(C)cc(C=O)c2C)sc2c1CCCC2 | -1 | -19 | 15 | -2 | 12 | .
COc1ccc(F)cc1C(=O)C1CCCN(Cc2c(C)n(C)n(-c3ccccc3)c2=O)C1 (stereo not drawn) | -6 | -2 | -3 | 5 | -1 | .
CC(=O)C(=Cc1cccc(C#N)c1)C(=O)c1ccccc1 | . | . | . | -13 | . | .
COCCNC(=O)c1ccc2c(c1)ncn2-c1cccc(C)c1 | -8 | -17 | -2 | -7 | 12 | .
N#Cc1c(-c2ccc(Cl)cc2)cc(-c2ccccc2)nc1SCC(=O)O | 5 | 0 | 21 | -13 | -7 | .
COc1cccc(CNc2cc(CSc3ccc(Cl)cc3)nc(C)n2)c1 | -11 | -14 | 54* | -4 | 27 | 63*
Cc1c(Cl)c([N+](=O)[O-])nn1Cc1ccc(C(=O)Nc2ccc(Cl)cn2)o1 | -6 | 7 | 46* | 2 | 9 | 40 | ATG4B confirm=64*
COc1ccc(Nc2cc(C(=O)N3CCc4ccccc4C3)c3ccccc3n2)c(OC)c1 | -5 | -5 | 68* | 10 | 4 | 82*
Cc1ccc(S(=O)(=O)Nc2nc3ccccc3nc2N2CCN(c3ccccc3F)CC2)cc1 | -2 | 1 | 61* | 1 | -3 | 69*
CCOC(=O)c1ccc(NC(=O)NCc2ccccc2)cc1 | -4 | 1 | 49* | 2 | -28 | 56*
Cc1nn(Cc2ccccc2Cl)c2sc(C(=O)NC(C)(C)C)cc12 | 4 | -10 | 16 | 20 | 3 | .
CCOc1ccc(C(=O)Nc2cc(NC(=O)c3ccc(OCC)c(Cl)c3)cc(C(=O)O)c2)cc1Cl | -2 | 5 | 48* | -23 | . | 60*
Cc1ccc(S(=O)(=O)NC2=C(N3CCN(c4ccccc4F)CC3)C(=O)c3ccccc3C2=O)cc1 | -10 | -3 | 1 | 14 | 6 | .
CC#CC(=O)N1CCC(CCc2ccccc2)(C(=O)OCC)CC1 | -4 | -3 | 49* | 5 | 12 | -2
CCOC(=O)Cc1csc(NC(=O)Nc2cccc(Cl)c2)n1 | 8 | -4 | 0 | 6 | 1 | .
CCCCCc1cc(=O)oc2c(C(CCN3CCCC3)c3ccc(N(C)C)cc3)c(OC)cc(OC)c12 (stereo not drawn) | -2 | 6 | 12 | 2 | 3 | .
CCC(=O)N1CCCC1(C)C(=O)NCc1ccc(SC)cc1 (stereo not drawn) | . | . | . | 5 | . | .
O=C(O)c1cc(NN=Nc2cccc([N+](=O)[O-])c2)cc([N+](=O)[O-])c1 | -8 | -9 | 83* | 3 | -22 | 87*
COCCCN1C(=O)C(CC(=O)NC2CCCCC2)CC(C(=O)N2CCOCC2)=C1C (stereo not drawn) | 0 | 4 | . | 6 | . | .
CCOc1cc(/C=C2/SC(=O)N(CC(=O)N3CCc4ccccc4C3)C2=O)ccc1OCC(=O)O | 9 | 4 | 56* | -50 | -5 | 45 | ATG4B confirm=67*
SMILES | PKA-R2B act | PKA-R1A activ | ATG4B inh | CendR NRP1 mod | VLA-4 inh | PLA2 ctr | others
O=C(c1ccc(Cl)cc1)C1CCN(C(=O)c2ccccc2)CC1 | -5 | -1 | -6 | 17 | -2 | .
N#Cc1c(N2CCCC2)nc(N)c2c(N)nc(N3CCCC3)cc12 | 10 | -8 | 74* | 32* | 5 | 40 | ATG4B confirm=26
Cc1ccccc1/C(N)=N/OC(=O)N1c2ccccc2Sc2ccccc21 | -8 | 9 | 54* | 0 | 3 | 60*
COc1ccccc1[N+](=O)[O-] | -6 | 7 | -1 | 1 | 20 | .
O=C(O)CC/C(=C\c1cccc(NC(=O)c2ccccc2Cl)c1)c1nc2ccccc2s1 | -16 | -2 | 43* | -22 | 21 | 62*
COc1ccc(-n2nc3c(N4CCC(C(=O)N5CCC(C)CC5)CC4)nnc(C)c3c2C)cc1 | 0 | -7 | 68* | -122 | -119 | 75*
O=[N+]([O-])c1cccc(S(=O)(=O)Nc2nc3ccccc3nc2Nc2cccc(S(=O)(=O)N3CCCCC3)c2)c1 | 0 | 8 | 46* | -14 | . | 50
CCN1CCN(c2nc3c(C)cccn3c(=O)c2/C=C(\C#N)S(=O)(=O)c2ccccc2)CC1 | -8 | 1 | 50* | -17 | 10 | 52*
CCN(CC)C(=O)Cn1cnc2c1c(=O)n(C)c(=O)n2C | -10 | 4 | -2 | -15 | 0 | .
COc1ccc(CN(C)C(=O)C(Cc2ccccc2)NC(=O)c2ccccc2)c(OC)c1 (stereo not drawn) | -7 | -11 | -2 | 3 | 12 | .
CCOc1ccc(N2C(=O)CC(N(CCc3ccc(S(N)(=O)=O)cc3)C(C)=O)C2=O)cc1 (stereo not drawn) | -4 | 0 | -6 | -1 | 10 | .
CCCNC(=S)N1CCN(c2nc(C)nc3sc4c(c23)CCCC4)CC1 | -4 | -5 | 49* | -3 | 26 | 78*
O=C1CCCC2=C1C(c1ccsc1)CC(=O)N2c1ccccc1F (stereo not drawn) | -15 | -8 | -4 | -13 | 0 | .
Cc1sc(NC(=O)C2CCCCC2C(=O)O)c(C(N)=O)c1-c1ccc(C(C)(C)C)cc1 (stereo not drawn) | -1 | -5 | 12 | -26 | -24 | .
O=C(NCCSCc1ccco1)Nc1cc(Cl)cc(Cl)c1 | -8 | -5 | 46* | 18 | 7 | 62*
CC(C)(C)C(=O)Nc1sc(-c2ccccc2)cc1C(=O)O | 2 | 2 | 2 | -6 | -3 | .
CCOC(=O)c1c(C)nc2sc(C(=O)Nc3ccccc3)c(N)c2c1-c1ccc(OC)cc1 | -10 | -16 | -10 | 14 | 8 | .
